Reference: PubChem BioAssay (NCI)
About 79,000 compounds went through this panel and 15% of them were active in at least one assay; those are over-represented in the sample as a whole. Unmarked numbers belong to inactive results. Activity calls are given as the source filed them. No stated cut-off is given here; in the data, active means growth inhibition above about 70%; inactive means the rest.

Test: NCI Yeast Anticancer Drug Screen. Data for the rad50 strain (AID 155);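 further: 0% = growth of vehicle-only cultures of the same strain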
Settings: S. cerevisiae rad50 strain growth inhibition; at 11.0 µM; stronger effect = higher value
How it was run: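 Inhibition values express reduced yeast growth in compound-treated cultures relative to vehicle-treated controls.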

Row | Structure (SMILES) | growth inhibition
1 | O=CC=C(c1ccccc1)c1ccccc1 | 4%
2 | FC(F)(F)c1nc2nc(Cl)c(Cl)nc2n1CCCN1CCOCC1 | 18%
3 | BrCC[P+](c1ccccc1)(c1ccccc1)c1ccccc1 | 54%
4 | N#CSc1ccc(S(N)(=O)=O)cc1 | -36%
5 | O=[N+]([O-])c1ccc2nc3ccccc3cc2c1 | 59%
6 | O=C(NC(Nc1ccc(F)c(Cl)c1)(C(F)(F)F)C(F)(F)F)C(C(F)(F)F)C(F)(F)F | 44%
7 | O=C(/C=C\c1ccc(Cl)cc1Cl)c1cccs1 | 0%
8 | O=C(NCCCCNCCCNC(=O)c1cc(-c2ccccc2)nc2ccccc12)c1cc(-c2ccccc2)nc2ccccc12 | -3%
9 | NC(=NCc1ccccc1)N/N=C\c1ccnc2ccccc12 | 4%
10 | CCCCN(CCCC)CCSc1ccc(Cl)cc1 | -15%
11 | COc1cc(C2C3=C(COC3=O)Oc3cc4c(cc32)OCO4)ccc1O (stereo not drawn) | -10%
12 | C#CCCCc1ccccc1 | -36%
13 | CCc1ccc(NS(=O)(=O)c2ccccc2)c([N+](=O)[O-])c1 | 5%
14 | COc1ccc(C2c3cc4c(cc3OC(C)(O)C2C)OCO4)c(OC)c1 (stereo not drawn) | 0%
15 | COC(=O)c1ccc(CCC2=CC(=O)C(Br)=CC2=O)cc1 | 15%
16 | NNC(=O)CCc1ccc2ccc3ccccc3c2c1 | 9%
17 | Cn1c2ccccc2c(=O)c2cc(NC(=O)CCCCC(=O)Nc3ccc4c(c3)c(=O)c3ccccc3n4C)ccc21 | 41%
18 | CC(CC(C)(C)[N+](C)(C)C)[N+](C)(C)C (stereo not drawn) | 2%
19 | CC1CCN(CCC(=O)c2ccc(Cl)cc2)CC1 | 32%
20 | CCCCCCCCCCCCCCC(C(=O)[O-])[n+]1ccccc1 (stereo not drawn) | 3%

Row | Structure (SMILES) | growth inhibition
21 | CNC1C(OC2C(OC3C(O)C(O)C(N=C(N)N)C(O)C3N=C(N)N)OC(C)C2(O)CO)OC(CO)C(O)C1O (stereo not drawn) | 4%
22 | O=C(O)c1ccccc1-c1ccccc1C(=O)Nc1ccc2c(c1)Cc1ccccc1-2 | 23%
23 | O=[N+]([O-])c1cccc2nc3ccccc3c(NCCCN3CCOCC3)c12 | 96% (active)
24 | C=CC(C)(O)CCC1C(=C)C(O)CC2C(C)(C)CCCC12C (stereo not drawn) | 19%
25 | CN1c2ccc(Cl)cc2C(=O)NC1c1ccc([N+](=O)[O-])s1 (stereo not drawn) | 72% (active)
26 | [O-][n+]1c2ccc(O)cc2nc2ccc(Br)cc21 | 56%
27 | O=C1c2ccccc2-c2nc3ccccc3nc21 | 0%
28 | CCCCN1C(=O)N(c2ccc(OCC)cc2)C2N(CCCC)C1C(C)(C)C2(C)C (stereo not drawn) | 9%
29 | CO[C@H]1C[C@](C)(O)Cc2cc3c(c(O)c21)C(=O)c1c(O)cc2c(c1C3=O)O[C@@H]1O[C@@]2(C)[C@H](O)[C@@H](N(C)C)[C@@H]1O | 17%
30 | COc1cc2c(cc1[N+](=O)[O-])C(=O)C(Br)(Br)CCC2 | 97% (active)
31 | O=C1OC(CCl)CN1/N=C/c1ccc([N+](=O)[O-])o1 (stereo not drawn) | 3%
32 | CN(C)CCOc1ccc2c(c1)C/C(=C/c1ncc([N+](=O)[O-])n1C)C2=O | 64%
33 | CCCCCCCCCCCCCCCCCCN(C)CC(COP(=O)([O-])OCC[N+](C)(C)C)OC (stereo not drawn) | 98% (active)
34 | CC(C)c1ccccc1NC(=O)/C(Cl)=C(\Cl)C(=O)O | -2%
35 | O=[N+]([O-])C(=C(Sc1ccccc1)Sc1ccccc1)C(Cl)=C(Cl)Cl | 23%
36 | C(=C\c1ccccc1)/COc1ccccc1C(N1CCOCC1)n1nc2ccccc2n1 (stereo not drawn) | 8%
37 | O=C1C(Nc2ccccc2)=C(Oc2ccccc2)C(=O)c2ccccc21 | -5%
38 | CCN(CC)CCN1C(=O)c2cccc3cc(OC)cc(c23)C1=O | 74% (active)
39 | CN(C)Cc1cc(N=Nc2ccc(Cl)cc2)cc(CN(C)C)c1O | 8%

Same assay, conditions: S. cerevisiae rad50 strain growth inhibition; at 33.0 µM; stronger effect = higher value

Row | Structure (SMILES) | growth inhibition
40 | O=CC=C(c1ccccc1)c1ccccc1 | 11%
41 | FC(F)(F)c1nc2nc(Cl)c(Cl)nc2n1CCCN1CCOCC1 | 22%
42 | BrCC[P+](c1ccccc1)(c1ccccc1)c1ccccc1 | 94% (active)
43 | N#CSc1ccc(S(N)(=O)=O)cc1 | 17%
44 | O=[N+]([O-])c1ccc2nc3ccccc3cc2c1 | 89% (active)
45 | O=C(NC(Nc1ccc(F)c(Cl)c1)(C(F)(F)F)C(F)(F)F)C(C(F)(F)F)C(F)(F)F | 91% (active)
46 | O=C(/C=C\c1ccc(Cl)cc1Cl)c1cccs1 | 0%
47 | O=C(NCCCCNCCCNC(=O)c1cc(-c2ccccc2)nc2ccccc12)c1cc(-c2ccccc2)nc2ccccc12 | 81% (active)
48 | NC(=NCc1ccccc1)N/N=C\c1ccnc2ccccc12 | 7%
49 | CCCCN(CCCC)CCSc1ccc(Cl)cc1 | 28%
50 | COc1cc(C2C3=C(COC3=O)Oc3cc4c(cc32)OCO4)ccc1O (stereo not drawn) | 35%
51 | C#CCCCc1ccccc1 | -24%
52 | CCc1ccc(NS(=O)(=O)c2ccccc2)c([N+](=O)[O-])c1 | 22%
53 | COc1ccc(C2c3cc4c(cc3OC(C)(O)C2C)OCO4)c(OC)c1 (stereo not drawn) | 9%
54 | COC(=O)c1ccc(CCC2=CC(=O)C(Br)=CC2=O)cc1 | 18%
55 | NNC(=O)CCc1ccc2ccc3ccccc3c2c1 | 7%
56 | Cn1c2ccccc2c(=O)c2cc(NC(=O)CCCCC(=O)Nc3ccc4c(c3)c(=O)c3ccccc3n4C)ccc21 | 76% (active)
57 | CC(CC(C)(C)[N+](C)(C)C)[N+](C)(C)C (stereo not drawn) | 2%
58 | CC1CCN(CCC(=O)c2ccc(Cl)cc2)CC1 | 52%
59 | CCCCCCCCCCCCCCC(C(=O)[O-])[n+]1ccccc1 (stereo not drawn) | 4%

Row | Structure (SMILES) | growth inhibition
60 | CNC1C(OC2C(OC3C(O)C(O)C(N=C(N)N)C(O)C3N=C(N)N)OC(C)C2(O)CO)OC(CO)C(O)C1O (stereo not drawn) | 31%
61 | O=C(O)c1ccccc1-c1ccccc1C(=O)Nc1ccc2c(c1)Cc1ccccc1-2 | 49%
62 | O=[N+]([O-])c1cccc2nc3ccccc3c(NCCCN3CCOCC3)c12 | 97% (active)
63 | C=CC(C)(O)CCC1C(=C)C(O)CC2C(C)(C)CCCC12C (stereo not drawn) | 61%
64 | CN1c2ccc(Cl)cc2C(=O)NC1c1ccc([N+](=O)[O-])s1 (stereo not drawn) | 97% (active)
65 | [O-][n+]1c2ccc(O)cc2nc2ccc(Br)cc21 | 87% (active)
66 | O=C1c2ccccc2-c2nc3ccccc3nc21 | 85% (active)
67 | CCCCN1C(=O)N(c2ccc(OCC)cc2)C2N(CCCC)C1C(C)(C)C2(C)C (stereo not drawn) | 35%
68 | CO[C@H]1C[C@](C)(O)Cc2cc3c(c(O)c21)C(=O)c1c(O)cc2c(c1C3=O)O[C@@H]1O[C@@]2(C)[C@H](O)[C@@H](N(C)C)[C@@H]1O | 72% (active)
69 | COc1cc2c(cc1[N+](=O)[O-])C(=O)C(Br)(Br)CCC2 | 99% (active)
70 | O=C1OC(CCl)CN1/N=C/c1ccc([N+](=O)[O-])o1 (stereo not drawn) | 45%
71 | CN(C)CCOc1ccc2c(c1)C/C(=C/c1ncc([N+](=O)[O-])n1C)C2=O | 83% (active)
72 | CCCCCCCCCCCCCCCCCCN(C)CC(COP(=O)([O-])OCC[N+](C)(C)C)OC (stereo not drawn) | 98% (active)
73 | CC(C)c1ccccc1NC(=O)/C(Cl)=C(\Cl)C(=O)O | 11%
74 | O=[N+]([O-])C(=C(Sc1ccccc1)Sc1ccccc1)C(Cl)=C(Cl)Cl | 46%
75 | C(=C\c1ccccc1)/COc1ccccc1C(N1CCOCC1)n1nc2ccccc2n1 (stereo not drawn) | 96% (active)
76 | O=C1C(Nc2ccccc2)=C(Oc2ccccc2)C(=O)c2ccccc21 | 27%
77 | CCN(CC)CCN1C(=O)c2cccc3cc(OC)cc(c23)C1=O | 90% (active)
78 | CN(C)Cc1cc(N=Nc2ccc(Cl)cc2)cc(CN(C)C)c1O | 10%
